Measured values reported in PubChem BioAssay AID1063 (University of Pittsburgh Molecular Library Screening Center, 2008).
The whole screen tested about 200,000 compounds, of which about 18,000 (9%) were called active. Only a selection was taken, and actives are over-represented in it overall. Unmarked numbers belong to inactive results. Cut-off read from the data, not from the text of the source: active = inhibition above about 50%; inactive = the rest.

assay: Leishmania major promastigote growth inhibition, primary screen (AID 1063); details: Leishmania major promastigotes, resazurin fluorescence viability; at 10 µM; active compounds read high;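 note: promastigotes grown with compound for 44 hours at 28 °C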

Row | SMILES | inhibition
1 | Cc1ccc(Nc2c(F)c(F)c(F)c(F)c2C(=O)O)c(C)c1 | -6.66%
2 | COc1ccc(OCCCn2cccc2/C=C2/C(=N)N3OC(C)=CC3=NC2=O)cc1 | 21.9%
3 | Nc1ccc(C(=O)OCC(=O)NC2CCCc3ccccc32)cc1[N+](=O)[O-] (centres undefined) | -5.78%
4 | CCOc1ccc(NS(=O)(=O)c2ccc(C)c(C(N)=O)c2)cc1 | -2.88%
5 | C/C(=N\NC(=O)c1cccnc1)c1ccc(-n2ccnc2)cc1 | -1.06%
6 | COC(=O)c1c(NC(C)=O)sc(C(=O)Nc2ccccc2OC)c1C | -6.26%
7 | CCOc1ccc(C(O)Cn2c(=N)n(CCN3CCCCC3)c3ccccc32)cc1 (centres undefined) | 80.6% (active)
8 | O=C(c1ccc(-c2ccccc2)cc1)C1CCCN(C(=O)c2cncs2)C1 (centres undefined) | 58.5% (active)
9 | Oc1ccc(N2CCN(C(=S)NCc3ccccc3)CC2)cc1 | 53.4% (active)
10 | O=C(NC(Cc1c[nH]c2ccccc12)C(=O)O)/C(=C/c1ccco1)NC(=O)c1ccccc1 (centres undefined) | 3.28%
11 | CCNC(=O)N1c2ccccc2Sc2ccccc21 | 4.94%
12 | Cc1cccc(Cn2c(N3CCN(c4ccccc4)CC3)nc3c2c(=O)n(C)c(=O)n3C)c1 | -1.6%
13 | CCN1CCN(Cc2nc3c(c(=O)n(C)c(=O)n3C)n2CC(=O)c2ccccc2)CC1 | 1.75%
14 | CCOc1ccc(NC(=O)CN(C)CC(=O)NC(C)c2ccccc2)cc1OCC (centres undefined) | -1.35%
15 | O=c1c2sccc2nc(SCc2cc(=O)n3ccccc3n2)n1-c1ccc(Br)cc1 | 12.1%
16 | CCC(C)CN1CCC(CO)(Cc2ccccc2Cl)CC1 (centres undefined) | 82.2% (active)
17 | COC(=O)c1cc(C(=O)N(Cc2ccccc2)c2ccccn2)cc([N+](=O)[O-])c1 | 8.15%
18 | Nc1ccc(Cl)c(S(=O)(=O)Nc2ccccc2Cl)c1 | 1.56%
19 | OC(CN=c1sc2ccccc2n1CC(O)COc1ccccc1)COc1ccccc1 (centres undefined) | 63.1% (active)
20 | COc1cc(C)c(Cl)cc1S(=O)(=O)n1ccnc1 | 80.5% (active)
21 | O=C(Nc1ccccc1F)c1ccc(Cn2cc(Br)cn2)cc1 | -6.11%
22 | COc1ccc(S(=O)(=O)Nc2ccc(O)c(Sc3nc4ccccc4s3)c2)cc1 | 2.71%

Row | SMILES | inhibition
23 | COc1ccc(C(CC(=O)O)NC(=O)Cc2ccccc2)cc1 (centres undefined) | -6.94%
24 | CCOc1ccccc1Nc1nnc(SCC(=O)Nc2cc(C)on2)s1 | 4.84%
25 | CCOC(=O)C1CCN(C(=O)C2CCN(S(=O)(=O)c3c(C)noc3C)CC2)CC1 | -2.98%
26 | Cc1ccc(Nc2nc(CSc3nnnn3-c3ccccc3)cc(=O)[nH]2)cc1 | 97.7% (active)
27 | Cc1cc(OCC(=O)NC2CCN(C)CC2)ccc1[N+](=O)[O-] | 55% (active)
28 | COCc1c(C(=O)N/N=C/C2CC=CCC2)nnn1-c1nonc1N (centres undefined) | -6.32%
29 | COc1cccc2c(N/N=C/c3ccco3)cc(C)nc12 | 2.22%
30 | CCCn1c(=S)[nH]c2ccc(C(F)(F)F)cc21 | -2.71%
31 | O=C(Oc1ccc([N+](=O)[O-])cc1)c1ccc(Cl)c(S(=O)(=O)N2CCCCC2)c1 | 56.8% (active)
32 | O=C(COc1ccc(Cl)cc1[N+](=O)[O-])N1CCCCC1 | -1.15%
33 | COc1ccc(OCC(=O)N2CCOCC2)cc1 | 0.46%
34 | Cc1ccccc1NC(=O)c1ccccc1 | -0.75%
35 | CCc1ccc(C(=O)OCC(=O)NCC(F)(F)F)cc1 | 4.83%
36 | C/C(=N/N1CCN(Cc2cccc3ccccc23)CC1)c1cccnc1 | 17.2%
37 | C/C(=N\Nc1nc(N2CCOCC2)nc(N2CCOCC2)n1)c1ccc([N+](=O)[O-])cc1 | 7.51%
38 | O=C(CSc1nnc(-c2c[nH]c3ccccc23)n1-c1ccc(F)cc1)NCc1ccco1 | 52.5% (active)
39 | COc1ccccc1N(CC(=O)Nc1ccc(C(F)(F)F)cc1)S(C)(=O)=O | 1.92%
40 | COc1ccc(S(=O)(=O)N2CCC(C(=O)N3CCOCC3)CC2)cc1OC | -6.25%
41 | O=C(NCCN1CCOCC1)c1cc(Sc2cccc(Cl)c2)nc2ccccc12 | 1.33%
42 | CCCCN(C)C(=O)c1ccc2c(c1)N(CC)C(=O)c1ccccc1S2(=O)=O | -6.56%
43 | NC(=O)C1=C[C@H](c2csc3ccccc23)C[C@H](OCc2ccc(CO)cc2)O1 | 14.5%
44 | COc1ccc(NC(=S)NCCNC(C)=O)cc1 | -3.38%

Row | SMILES | inhibition
45 | Cc1cc(C(=O)NNC(=O)CCC2CCCCC2)c(C)o1 | -8.93%
46 | C=CCNC(=O)CC12CC3CC(C1)CC(CC(=O)NCC=C)(C3)C2 | -6.25%
47 | CCN(CC(=O)NCCc1ccccc1)S(=O)(=O)c1ccccc1 | 5.3%
48 | O=C(N/N=C/c1ccc(OCc2ccccc2)cc1)c1ccc(O)cc1 | 12.5%
49 | O=C(/C(=C/c1cccc(Cl)c1)c1nc2ccccc2[nH]1)c1ccccc1 | 101% (active)
50 | CNC(=O)c1ccsc1NC(=O)c1ccc(S(=O)(=O)N2CCc3ccccc32)cc1 | 89.2% (active)
51 | COc1ccc(/C=N/n2c(C)cc(C)cc2=O)cc1 | -6.47%
52 | C=CCN(CC=C)S(=O)(=O)c1ccc(C(=O)Nc2nc3c(s2)CCc2ccccc2-3)cc1 | 25.3%
53 | COc1cccc(CC2(CO)CCCN(Cc3nc(-c4cccs4)oc3C)C2)c1 (centres undefined) | 2.57%
54 | Cc1cccn2c(=O)c3cc(C(=O)N4COCC4(C)C)n(C)c3nc12 | 89.9% (active)
55 | Cc1ccc(S(=O)(=O)NCCC(c2ccccc2)c2ccccc2)cc1C(=O)O | -13.6%
56 | CC12CCC(C(=O)N(c3cccc(Cl)c3)C1=O)C2(C)C (centres undefined) | -2.92%
57 | Cc1ccc(NC(=O)CC(=O)Nc2ccc(C)cc2)cc1 | -5.48%
58 | CCOc1ccc(C(=O)NC(=S)Nc2ccc(N3CCOCC3)c(Cl)c2)cc1[N+](=O)[O-] | 100% (active)
59 | Cc1ccc(/C([O-])=C(/C(=S)NCc2ccco2)[n+]2ccccc2)cc1[N+](=O)[O-] | -2.58%
60 | COc1cccc(NC(=O)CN(C)CC(=O)Nc2ccc3c(c2)CCC3)c1 | 2.96%
61 | Cc1ccccc1OCC(=O)Nc1ccc(N2CCN(C(=O)C(C)C)CC2)c(Cl)c1 | 40.7%
62 | CC(NC(=O)c1cc(-c2ccccc2)on1)c1ccccc1 (centres undefined) | -7.18%
63 | Fc1cc(F)c2nc(N3CCOCC3)sc2c1 | -5.44%
64 | O=C(CSc1nc2ccc([N+](=O)[O-])cc2[nH]1)c1ccc(Cl)cc1 | -1.01%
